The values that follow come from PubChem BioAssay (Tox21).

The nature of assay [1]: A CellTox Green Cytotoxicity Assay to monitor cytotoxicity in HepG2 cells - 0 hour (AID 1224882). Note: nearly all actives have a fitted effect of over 35% in size. The gist of the method: (§1)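 Continuous culture of HepG2 cells with a membrane-impermeant DNA dye; rising fluorescence marks dead cells. Compound exposure lasted up to 40 h at 37 C, with reads every 8 h from 0 h.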
The nature of assay [2]: A CellTox Green Cytotoxicity Assay to monitor cytotoxicity in HepG2 cells - 32 hour (AID 1224883). Note: nearly all actives have a fitted effect of over 50% in size. Note: potency is the fitted concentration of half-maximal effect. In outline: as §1
Assay [3] in a line: A CellTox Green Cytotoxicity Assay to monitor cytotoxicity in HEK293 cells - 8 hour (AID 1224884). Note: nearly all actives have a fitted effect of over 35% in size. Note: potency is the fitted concentration of half-maximal effect. In outline:
(§2)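 Each value comes from one timepoint of a single continuous run in which HEK293 cells with CellTox Green were exposed to compound for up to 40 h at 37 C, dye fluorescence rising with cell death.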

The nature of assay [4]: qHTS RealTime-Glo MT Cell Viability Assay in HepG2 cells - 16 hour (AID 1224885). Note: nearly all actives have a fitted effect of over 50% in size. Note: potency is the fitted concentration of half-maximal effect. In outline: (§3)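 Cells + NanoLuc/prosubstrate dispensed (600 cells/well) → 5 h at 37 C/5% CO2 → compounds in DMSO transferred → 40 h incubation at 37 C, luminescence read at 0, 8, 16, 24, 32, 40 h.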
(In general: In qHTS, concentration-response curves come from the screen itself.)

Assay [5] in a line: qHTS RealTime-Glo MT Cell Viability Assay in HEK293 cells - 24 hour (AID 1224886). Note: nearly all actives have a fitted effect of over 50% in size. Note: potency is the fitted concentration of half-maximal effect. In outline:
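Tox21 10K qHTS, HEK293, 600 cells/well, RealTime-Glo reagent co-dispensed with cells; 5 h preincubation, compound by pintool, 37 C, luminescence at 0–40 h.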

Assay [6] can be described thus: qHTS RealTime-Glo MT Cell Viability Assay in HEK293 cells - 8 hour (AID 1224887). Note: nearly all actives have a fitted effect of over 50% in size. Note: potency is the fitted concentration of half-maximal effect. The gist of the method: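 qHTS format; HEK293 cells with NanoLuc/prosubstrate reagent, 37 C/5% CO2 for 5 h pre-dosing; compounds 23 nL in DMSO; luminescence at each time point reflects viable cells.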
Assay [7] can be described thus: A CellTox Green Cytotoxicity Assay to monitor cytotoxicity in HEK293 cells - 16 hour (AID 1224888). Note: nearly all actives have a fitted effect of over 35% in size. Note: potency is the fitted concentration of half-maximal effect. The gist of the method:
as §2

A short description of assay [8]: A CellTox Green Cytotoxicity Assay to monitor cytotoxicity in HepG2 cells - 8 hour (AID 1224890). Note: nearly all actives have a fitted effect of over 45% in size. In outline: as §1
A short description of assay [9]: qHTS assay to identify small molecule antagonists of the estrogen receptor alpha (ER-alpha) signaling pathway using the BG1 cell line in the presence of 0.1 nM 17-beta-estradiol - cell viability counter screen (AID 1259241). Note: nearly all actives have a fitted effect of over 40% in size. In outline: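 Estradiol-stimulated (0.1 nM) VM7Luc4E2 cells exposed to compounds 22 hr; viability measured by fluorescence of cleaved CellTiter-Fluor substrate after 30 min.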

Assay [10] is described as follows: qHTS RealTime-Glo MT Cell Viability Assay in HepG2 cells - 0 hour (AID 1224889). Note: nearly all actives have a fitted effect of over 50% in size. Note: potency is the fitted concentration of half-maximal effect. In outline: as §3

Structures are written as SMILES. “And” between values parts separate entries of the source, which are not always exact repeats. Equal values may be shown once. Inconclusive results are not listed. Some compounds were tested as several samples or in several runs, with calls that do not always agree. The source made the active and inactive calls. Calls come from the whole dose curve; as a rule, active = well fitted curve in the direction sought with a large enough effect in the repeat runs; inconclusive = weak or mixed curves; inactive = no such curve, though single readings can be large; an effect the other way counts as inactive or inconclusive.

On to `C=CC(=O)OCCCC`, for which the Potency result in assay [1], in assay [2], in assay [3], in assay [4], in assay [5] and in assay [6] was “inactive” each time. Moreover, the Potency result in assay [7], in [8] and in [9] was “inactive” each time.

In the case of `CC[C@]12CCCN3CCc4c(n(c5ccccc45)[C@@](O)(C(=O)OC)C1)[C@@H]32`, the Potency entry in [1], in assay [2], in assay [3], in [4], in [5] and in assay [6] was “inactive” each time. Besides, the Potency entry in assay [7], in [10], in assay [8] and in [9] was “inactive” throughout.

In the case of `Cc1ccc(S(=O)(=O)NCl)cc1`, the Potency result in assay [1], in assay [2], in assay [3], in [4], in assay [5] and in [6] was “inactive” throughout. In addition, the Potency result in assay [7], in [8] and in [9] was “inactive” each time.

As to `ClC/C=C/CCl`, the Potency result in [1], in assay [2], in assay [3], in assay [4], in [5] and in assay [6] was “inactive” in each case. For the same molecule, the Potency entry in [7], in assay [8] and in assay [9] was “inactive” each time.

For `C1COCCN1`, the Potency entry in [1], in [2], in assay [3], in [4], in assay [5] and in assay [6] was “inactive” each time. The Potency entry in [7], in [10], in [8] and in assay [9] was “inactive” each time.

`O=C(O)c1ccc(O)cc1`: the Potency entry in [1], in assay [2], in [3], in [4], in assay [5] and in [6] was “inactive” in each case. Besides, the Potency result in [7], in [10], in [8] and in [9] was “inactive” in each case.

Turning to `C[C@]12CC[C@@H]3c4ccc(O)cc4CC[C@H]3[C@@H]1CC[C@H]2O`, the Potency entry in assay [1], in [3], in assay [4], in assay [6], in [7] and in [10] was “inactive” each time. For the same molecule, the Potency entry in [8] and in assay [9] was “inactive” throughout. The Potency is 11.2 µM (active) and 34.7 µM (active) in assay [2]; 5.59 µM (active) and 13.8 µM (active) in assay [5].

As for `COC(=O)CC(=O)OC`, the Potency result in assay [1], in [2], in assay [3], in assay [4], in [5] and in assay [6] was “inactive” in each case. The Potency entry in assay [7], in assay [10], in assay [8] and in assay [9] was “inactive” throughout.

As for `C=C[C@H]1CN2CC[C@H]1C[C@H]2[C@H](O)c1ccnc2ccc(OC)cc12`, the Potency result in [1], in assay [3], in assay [4], in assay [5], in assay [6] and in [7] was “inactive” in each case. Besides, the Potency entry in assay [10], in assay [8] and in [9] was “inactive” throughout. Also, the Potency in assay [2] was 54.9 µM (active) and inactive.

As for `CCc1cccc2c3c([nH]c12)C(CC)(CC(=O)O)OCC3` (centres undefined), the Potency result in [1], in assay [2], in assay [3], in [4], in [5] and in [6] was “inactive” throughout. In addition, the Potency entry in [7], in [10], in assay [8] and in [9] was “inactive” throughout.

For the molecule `Cc1ccc(C)c(O)c1`, the Potency entry in assay [1], in [2], in [3], in assay [4], in assay [5] and in assay [6] was “inactive” throughout. For the same molecule, the Potency result in assay [7], in assay [10], in assay [8] and in [9] was “inactive” in each case.

Consider `c1ccc2c(c1)ccc1ncccc12`, for which the Potency entry in assay [1], in assay [2], in assay [3], in [4], in assay [5] and in [6] was “inactive” in each case. The Potency result in assay [7], in [8] and in [9] was “inactive” each time.

On to `C=CC(C)(O)CCC=C(C)C` (centres undefined), for which the Potency entry in assay [1], in assay [2], in assay [3], in [4], in assay [5] and in assay [6] was “inactive” throughout. Moreover, the Potency entry in [7], in assay [10], in [8] and in assay [9] was “inactive” in each case.

On to `CN(C)CCCN1c2ccccc2Sc2ccc(Cl)cc21`, for which the Potency result in [1] and in assay [8] was “inactive” throughout. For the same molecule, the Potency in assay [2] was 24.5 µM (active) and 23.9 µM (active); in assay [3] it was 54.9 µM (active) and inactive; in [4], 49 µM (active) and 23.9 µM (active); in assay [5] it was 24.5 µM (active) and 23.9 µM (active); in [6], 30.9 µM (active); in [7] it was 54.9 µM (active) and 26.8 µM (active).

Regarding `CC(=O)[C@@]1(O)CC[C@H]2[C@@H]3C[C@H](C)C4=CC(=O)C=C[C@]4(C)[C@@]3(F)[C@@H](O)C[C@@]21C`, the Potency entry in assay [1], in assay [2], in assay [3], in assay [4], in assay [6] and in assay [7] was “inactive” throughout. The Potency result in [8] and in assay [9] was “inactive” each time. The Potency in assay [5] was 27.5 µM (active) and inactive; in assay [10], 347 nM (active) and 1.34 µM (active).

As for `NCCOCCO`, the Potency result in [1], in [2], in [3], in [4], in assay [5] and in assay [6] was “inactive” throughout. The Potency entry in assay [7], in assay [8] and in [9] was “inactive” throughout.

On to `OC[C@H]1O[C@@H]2O[C@H]3[C@H](O)[C@@H](O)[C@@H](O[C@H]4[C@H](O)[C@@H](O)[C@@H](O[C@H]5[C@H](O)[C@@H](O)[C@@H](O[C@H]6[C@H](O)[C@@H](O)[C@@H](O[C@H]7[C@H](O)[C@@H](O)[C@@H](O[C@H]1[C@H](O)[C@H]2O)O[C@@H]7CO)O[C@@H]6CO)O[C@@H]5CO)O[C@@H]4CO)O[C@@H]3CO`, for which the Potency result in [1], in assay [2], in assay [3], in [4], in [5] and in assay [6] was “inactive” in each case. Also, the Potency result in assay [7], in assay [10], in assay [8] and in assay [9] was “inactive” each time.

In the case of `CC/C(=C(/CC)c1ccc(O)cc1)c1ccc(O)cc1`, the Potency entry in assay [1], in assay [2], in assay [3], in assay [4], in assay [7] and in assay [10] was “inactive” throughout. The Potency entry in assay [8] and in [9] was “inactive” in each case. The Potency was 12.2 µM (active) and 27.5 µM (active) in assay [5]; 15.4 µM (active) in assay [6].

On to `NCCN`, for which the Potency result in [1], in assay [2], in assay [3], in [4], in assay [5] and in assay [6] was “inactive” each time. For the same molecule, the Potency entry in assay [7], in assay [8] and in assay [9] was “inactive” each time.

Consider `O=C(O)c1cc(=O)[nH]c(=O)[nH]1`, for which the Potency result in assay [1], in [2], in assay [3], in assay [4], in assay [5] and in assay [6] was “inactive” throughout. The Potency result in assay [7], in assay [8] and in [9] was “inactive” throughout.

Regarding `CC(=O)OC(C)C`, the Potency result in assay [1], in assay [2], in assay [3], in [4], in assay [5] and in assay [6] was “inactive” each time. Besides, the Potency entry in [7], in assay [8] and in assay [9] was “inactive” throughout.

As for `Brc1nc2ccccc2s1`, the Potency result in assay [1], in assay [2], in assay [3], in [4], in assay [5] and in [6] was “inactive” each time. The Potency entry in assay [7], in assay [8] and in assay [9] was “inactive” each time.
